# Measured values: the supplement of paper PMC11219838
# A number with no mark means an inactive call.
# System: Caenorhabditis elegans L1 (N2)
# Experiment: survival and reproduction score of C. elegans L1 (0: 0-10 living worms, 1: 11-20, 2: 21-50, 3: >50, 4: overgrown) (score 0-4); higher = more worms, less nematicidal, active = 1 or less; extreme values may be limits of the assay
# Settings: 60 µM; 6 days; temperature: 20 °C
# Protocol: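 DODA library (846 commercial 1,3,4- and 1,2,4-oxadiazole compounds plus commercial nematicide controls) screened at a single dose of 60 µM (0.6% DMSO) in 96-well plates, two biological replicates. Read-outs: C. elegans N2 L1 survival/reproduction score at day 6, 20 °C (0: 0-10 worms, 1: 11-20, 2: 21-50, 3: >50, 4: overgrown/starved). C. elegans daf-2 dauer, D. dipsaci and M. hapla J2 mobility at day 5, 20 °C, and P. penetrans mobility at day 5, 20 °C, each relative to DMSO controls. M. hapla egg hatching at day 12, 25 °C, relative to the mean of 8 DMSO wells on the same plate.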
row,Compound,survival and reproduction score
1,Cc1ccc(-c2nc(-c3cccc(C(F)(F)F)c3)no2)cc1,3.5
2,Cc1cc(C)c(C)c(OCc2nc(-c3ccccc3)no2)c1,4
3,Cc1nc(CSc2nnc(-c3ccc(Cl)cc3)o2)cs1,4
4,CC(Oc1ccccc1)c1nc(-c2ccccn2)no1 (stereo not given),4
5,c1ccc(-c2noc(CSc3nc4ccccc4[nH]3)n2)cc1,4
6,O=C(CSc1nnc(-c2ccccc2)o1)Nc1cccc(Br)c1,4
7,Brc1ccc(-c2noc(-c3ccco3)n2)cc1,0 (active)
8,O=C(CSc1nnc(-c2ccc(Cl)cc2Cl)o1)c1ccc2c(c1)OCCO2,4
9,CCc1cccc(CC)c1NC(=O)CSc1nnc(-c2ccccc2OC)o1,4
10,Clc1ccc(OCc2nc(-c3ccccc3)no2)cc1,4
11,CC(=O)c1cccc(NC(=O)CSc2nnc(-c3ccccc3)o2)c1,4
12,N#Cc1ccc(OCc2nc(-c3ccc(Br)o3)no2)cc1,4
13,COc1ccc(-c2nnc(SCc3cccc(C#N)c3)o2)cc1,4
14,Cc1ccc(CSc2nnc(-c3ccco3)o2)c(C)c1,0 (active)
15,COc1ccc(-c2nnc(SCC(=O)Nc3cc(Cl)ccc3C)o2)cc1,4
16,CCOc1cc(-c2nc(-c3ccccc3C)no2)cc(OCC)c1OCC,4
17,Cc1ccc(CSc2nnc(-c3ccncc3)o2)cc1,4
18,CCCCCOC(=O)CSc1nnc(-c2ccc(Cl)cc2Cl)o1,4
19,COc1ccc(NC(=O)CSc2nnc(-c3ccccc3)o2)cc1,4
20,Clc1ccccc1OCc1nc(-c2ccc(Br)cc2)no1,4

row,Compound,survival and reproduction score
1,Cc1ccccc1OCc1nc(-c2cccc(C(F)(F)F)c2)no1,4
2,c1ccc(COc2cccc(-c3nc(-c4ccccn4)no3)c2)cc1,4
3,COc1ccc(-c2nnc(SCC(=O)Nc3ccc(Br)cc3C)o2)cc1,4
4,O=C(CSc1nnc(-c2ccco2)o1)Nc1cccc2ccccc12,4
5,Cn1c(SCc2nc(-c3ccccc3)no2)nnc1-c1ccco1,0 (active)
6,CCOC(=O)c1sc(NC(=O)CSc2nnc(-c3ccc(Cl)cc3)o2)c(C(=O)OCC)c1C,4
7,CCOc1cc(-c2nc(-c3ccc(OC)cc3)no2)cc(OCC)c1OCC,4
8,Cc1ccc(NC(=O)CSc2nnc(-c3ccccc3)o2)c(C)c1,4
9,COc1ccc(CCC(=O)Nc2ccc(-c3noc(-c4ccccc4C)n3)cc2)cc1,4
10,Clc1ccc(OCc2ccccc2)c(-c2nc(-c3cccnc3)no2)c1,4
11,COc1ccccc1-c1noc(-c2ccccc2)n1,4
12,Cc1cc(OCc2nc(-c3ccccn3)no2)ccc1Cl,4
13,CCOc1ccccc1-c1nnc(SCc2ccc(C(=O)OC)o2)o1,4
14,Clc1ccc(-c2noc(COc3ccc4c(c3)OCO4)n2)cc1,4
15,Cc1ccc(-c2noc(-c3ccccc3OCC(N)=O)n2)cc1,4
16,Cc1ccc(-c2nnc(SCc3ccccc3F)o2)cc1,4
17,Cc1ccc(Cl)cc1NC(=O)CSc1nnc(-c2ccncc2)o1,4
18,COc1ccc(Cl)cc1NC(=O)CSc1nnc(-c2ccco2)o1,4
19,Cc1ccc(SCc2nc(-c3ccc(C)cc3)no2)cc1,4
20,Cc1ccc(C)c(-c2nc(-c3ccncc3)no2)c1,0 (active)
